These results are taken from paper PMC4336329 (PLoS ONE, 2015).

Out of some 310,000 compounds screened, about 14,000 (4.5%) showed an effect of 50% or more. The effect is printed as a negative number. Many of the other results were omitted from the sample, so strong results are more common in it than they were.
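Also: peak tail current of the secondary pulse compared with the same well before compound.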

For the assay, the target named is human ether-à-go-go-related gene (hERG) potassium channel (human, UniProt Q12809). As to the kind of experiment: primary screen, population patch clamp on CHO cells stably expressing hERG; higher = less effect of the substance.
human ether-à-go-go-related gene (hERG) potassium channel, sequence (Q12809 whole entry, looked up): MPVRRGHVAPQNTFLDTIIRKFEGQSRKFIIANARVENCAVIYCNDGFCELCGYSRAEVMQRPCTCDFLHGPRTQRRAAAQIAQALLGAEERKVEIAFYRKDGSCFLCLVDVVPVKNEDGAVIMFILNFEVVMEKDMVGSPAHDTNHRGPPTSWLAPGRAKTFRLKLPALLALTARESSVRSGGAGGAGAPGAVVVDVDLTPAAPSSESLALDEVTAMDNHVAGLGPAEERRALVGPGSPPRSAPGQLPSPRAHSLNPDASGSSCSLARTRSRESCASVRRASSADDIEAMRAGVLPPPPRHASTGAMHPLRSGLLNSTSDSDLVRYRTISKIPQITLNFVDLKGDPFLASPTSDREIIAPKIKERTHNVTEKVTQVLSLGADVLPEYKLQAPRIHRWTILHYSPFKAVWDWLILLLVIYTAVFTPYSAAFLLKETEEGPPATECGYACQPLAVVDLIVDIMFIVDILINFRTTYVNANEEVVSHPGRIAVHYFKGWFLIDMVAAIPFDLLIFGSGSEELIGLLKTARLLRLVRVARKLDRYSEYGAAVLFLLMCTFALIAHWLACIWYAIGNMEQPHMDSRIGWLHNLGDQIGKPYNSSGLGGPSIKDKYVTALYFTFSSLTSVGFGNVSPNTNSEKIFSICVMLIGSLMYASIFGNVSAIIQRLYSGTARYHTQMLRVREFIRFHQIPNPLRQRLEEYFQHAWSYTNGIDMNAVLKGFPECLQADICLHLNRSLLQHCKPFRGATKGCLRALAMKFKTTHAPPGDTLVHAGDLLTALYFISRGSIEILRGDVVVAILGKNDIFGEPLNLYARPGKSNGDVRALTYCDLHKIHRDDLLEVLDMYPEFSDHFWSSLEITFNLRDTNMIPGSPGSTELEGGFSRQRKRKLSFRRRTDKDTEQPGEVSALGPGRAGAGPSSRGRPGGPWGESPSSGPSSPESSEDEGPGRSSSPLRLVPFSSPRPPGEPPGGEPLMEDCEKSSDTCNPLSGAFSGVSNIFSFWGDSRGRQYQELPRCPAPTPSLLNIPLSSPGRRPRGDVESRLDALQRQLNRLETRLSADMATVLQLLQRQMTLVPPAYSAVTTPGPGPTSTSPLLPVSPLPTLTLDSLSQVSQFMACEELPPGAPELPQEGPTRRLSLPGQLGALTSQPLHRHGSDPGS
As to `CCC(=O)NC(C)c1nc2ccccc2n1C` (stereo not shown), the “hERG current change (%, negative = inhibition) at 10uM” value worked out at 1.29%.

Take `O=C(CN1C(=O)c2cccc3cccc1c23)NCc1cccnc1`: the “hERG current change (%, negative = inhibition) at 10uM” value is on record as 2.05%.

Turning to `Nc1ncc([N+](=O)[O-])c(Oc2ccccc2F)n1`, the “hERG current change (%, negative = inhibition) at 10uM” value is given as 24.7%.

For the compound `C/C(CC(=O)Nc1cc(C)ccn1)=N\NC(=O)c1ccncc1`, the “hERG current change (%, negative = inhibition) at 10uM” value was 19.7%.

Consider `COc1ccc(-c2c(-c3cc(OC)cc(OC)c3)n(C)c3ccc(-c4cccc5[nH]ccc45)cc23)cc1`, for which the “hERG current change (%, negative = inhibition) at 10uM” value was 16.7%.

`CCOc1cccc(/C=N/N2C(=O)CSC2=S)c1O`: the “hERG current change (%, negative = inhibition) at 10uM” value is listed as 24.2%.

Consider `COC(=O)c1ccc(NC(=S)N(Cc2cccnc2)Cc2ccco2)cc1`, for which the “hERG current change (%, negative = inhibition) at 10uM” value is on record as -29.1%.

`CCOC(=O)c1ccc(N2CN(CC)CNC2=S)cc1`: the “hERG current change (%, negative = inhibition) at 10uM” value is on record as 7.25%.

For the compound `O=C(Cn1nc(-c2ccccc2)c2ccccc2c1=O)NN1CCOCC1`, the “hERG current change (%, negative = inhibition) at 10uM” value was 5.24%.

Take `CC(C)C(=O)Nc1cccc(-c2cnc3ccccc3n2)c1`: the “hERG current change (%, negative = inhibition) at 10uM” value is 4.12%.

With `CC#CC[N+](C)(C)CCCCCCCC.[Br-]`, the “hERG current change (%, negative = inhibition) at 10uM” value is recorded as -40.1%.

On to `Cl.Fc1ccc(CN2C3=NCCN3c3ccccc32)cc1`, for which the “hERG current change (%, negative = inhibition) at 10uM” value was -54.9%.

Regarding `Cc1cccc(C(=O)NC2CCN(C(=S)NCc3ccco3)CC2)c1`, the “hERG current change (%, negative = inhibition) at 10uM” value turned out to be -46.7%.

Turning to `COc1cccc(CN2CCN(Cc3[nH]c4ccccc4c3C)CC2CCO)c1` (stereo not shown), the “hERG current change (%, negative = inhibition) at 10uM” value was -60.5%.

For the compound `COc1ccc2c(c1OC)C(=O)O[C@@H]2[C@H]1c2c(cc3c(c2OC)OCO3)CCN1C`, the “hERG current change (%, negative = inhibition) at 10uM” value was -2.49%.

As to `CCN(CC)c1ccc(NC(=O)COc2ccccc2C#N)cc1S(=O)(=O)Nc1ccc(OC)cc1`, the “hERG current change (%, negative = inhibition) at 10uM” value is 13%.

Consider `Cc1ccc(OCCCCN2CCCCC2)c(Br)c1.O=C(O)C(=O)O`, for which the “hERG current change (%, negative = inhibition) at 10uM” value is listed as -62.6%.

Consider `COc1ccc(C(=O)Nc2nnc(C)s2)cc1S(=O)(=O)N1CCOCC1`, for which the “hERG current change (%, negative = inhibition) at 10uM” value is listed as -14%.

With `Cc1ccc(OC(C)c2nnc(N)s2)cc1Cl` (stereo not shown), the “hERG current change (%, negative = inhibition) at 10uM” value was determined as -2.12%.

In the case of `COCCN1CCN(C(=O)C2CCC(=O)N(Cc3ccccc3OC)C2)CC1` (stereo not shown), the “hERG current change (%, negative = inhibition) at 10uM” value is recorded as 8.85%.

Turning to `CCCCn1c(O)c(C(CC)=NCCCn2ccnc2)c(=O)[nH]c1=O`, the “hERG current change (%, negative = inhibition) at 10uM” value is given as -43.3%.

`COc1ccc(N(CC(=O)N2c3ccccc3CC2C)S(=O)(=O)c2c(C)nn(C)c2C)cc1` (stereo not shown): the “hERG current change (%, negative = inhibition) at 10uM” value is listed as -25.9%.

For the compound `O=C(NCc1ccc2c(c1)OCO2)C1CCCN1C(=O)Nc1cccc(Cl)c1` (stereo not shown), the “hERG current change (%, negative = inhibition) at 10uM” value is -25.4%.

In the case of `Cc1ccn2cc(CSc3ccccc3N)nc2c1`, the “hERG current change (%, negative = inhibition) at 10uM” value is on record as -29.1%.

Take `CCN(CC)S(=O)(=O)c1ccc(F)c(C(=O)OC2CC(C)OC2=O)c1` (stereo not shown): the “hERG current change (%, negative = inhibition) at 10uM” value is listed as -2.4%.

Turning to `Cc1cc(C(F)F)nn1CC(=O)NC1CCCC1`, the “hERG current change (%, negative = inhibition) at 10uM” value amounted to 1.56%.

As for `O=C(c1cc2nc(-c3ccc(F)cc3)cc(C(F)(F)F)n2n1)N1CCCCC1c1cccnc1` (stereo not shown), the “hERG current change (%, negative = inhibition) at 10uM” value is on record as -80.2%.

Take `Cc1[nH]c2ccccc2c1CN1CCC(CO)(Cc2ccccc2)CC1`: the “hERG current change (%, negative = inhibition) at 10uM” value was -47.6%.

As to `O=C(Cn1nnc(-c2ccc(CN3CCOCC3)cc2)n1)NC1CCCCC1`, the “hERG current change (%, negative = inhibition) at 10uM” value worked out at -12.4%.

For `Cc1cc(C)c(C)c(OCCOCCN2CCN(C)CC2)c1`, the “hERG current change (%, negative = inhibition) at 10uM” value is reported as -1.93%.

Turning to `COc1ccc(C2SCC(=O)N2CCc2ccc(OC)c(OC)c2)cc1` (stereo not shown), the “hERG current change (%, negative = inhibition) at 10uM” value came to -31.3%.

On to `O=C(NCc1ccccc1Cl)C1CCN(S(=O)(=O)N2CCCCC2)CC1`, for which the “hERG current change (%, negative = inhibition) at 10uM” value is given as 1.33%.

Turning to `COc1ccc(NS(=O)(=O)c2cnc[nH]2)cc1`, the “hERG current change (%, negative = inhibition) at 10uM” value is recorded as 17.4%.

`Br.Cc1ccc(Nc2nc(-c3c(C)nc4ccccn34)cs2)cc1`: the “hERG current change (%, negative = inhibition) at 10uM” value was -62.7%.

In the case of `O=c1[nH]c(=S)n(C2CC2)c(O)c1C=NCC1CCCO1` (stereo not shown), the “hERG current change (%, negative = inhibition) at 10uM” value was -6.97%.

Consider `Cc1ccc(/C=N/NC(=O)c2ccc(Cn3cc([N+](=O)[O-])cn3)o2)cc1`, for which the “hERG current change (%, negative = inhibition) at 10uM” value is -65%.

For `CC1(C)Cc2c(cnn2-c2ccc(F)cc2)C(NC(=O)CCN2CCCC2=O)C1` (stereo not shown), the “hERG current change (%, negative = inhibition) at 10uM” value was determined as 5.01%.

As for `O=C(CC1Oc2ccccc2NC1=O)NCCc1ccccc1` (stereo not shown), the “hERG current change (%, negative = inhibition) at 10uM” value is -4.18%.

Turning to `Cc1nonc1OCC(C)(COc1nonc1C)NC(=O)c1ccccc1`, the “hERG current change (%, negative = inhibition) at 10uM” value was -6.59%.

With `O=C(NCc1ccccn1)c1ccc(Cl)c(S(=O)(=O)N2CCCCC2)c1`, the “hERG current change (%, negative = inhibition) at 10uM” value is recorded as -10.1%.

In the case of `Fc1ccc(/C=C/c2nnc(-c3cccs3)o2)cc1`, the “hERG current change (%, negative = inhibition) at 10uM” value stood at 16.7%.

`CCC1CCCCN1CCCNC(=O)c1ccc(CS(=O)(=O)c2ccccc2C)o1` (stereo not shown): the “hERG current change (%, negative = inhibition) at 10uM” value turned out to be -26.5%.

On to `CNC(=O)N(O)C1N(/N=C/c2c(F)cccc2Cl)C(=S)SC1(C)C` (stereo not shown), for which the “hERG current change (%, negative = inhibition) at 10uM” value was 18%.
